# Rows were chosen to be rich in hits. Some 3.4% of all compounds tested hit in one or more screens of this group.
# FBW7 activator = human FBW7 E3 ligase activation, primary screen; 650,000 tested, 0.13% active; AlphaScreen FBW7–phospho-cyclin E peptide binding, activator screen; normalized activity (activation), % at 26.1 µM; AID 1259310; in the data active = normalized activity above about 1.9%;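 also: purified mutant Fbw7 with reduced substrate affinity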
# GPR151 ag = activates the human receptor GPR151 | Q8TDV0 | PathHunter beta-arrestin GPR151 cells, luminescence | activation, % at 11.2 µM | 650,000 tested, 1% active | AID 1508602; in the data active = activation above about 4.9%;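 also: 0% = median of compound wells and 100% = cells with positive control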
# Target sequence (Q8TDV0 whole entry, looked up): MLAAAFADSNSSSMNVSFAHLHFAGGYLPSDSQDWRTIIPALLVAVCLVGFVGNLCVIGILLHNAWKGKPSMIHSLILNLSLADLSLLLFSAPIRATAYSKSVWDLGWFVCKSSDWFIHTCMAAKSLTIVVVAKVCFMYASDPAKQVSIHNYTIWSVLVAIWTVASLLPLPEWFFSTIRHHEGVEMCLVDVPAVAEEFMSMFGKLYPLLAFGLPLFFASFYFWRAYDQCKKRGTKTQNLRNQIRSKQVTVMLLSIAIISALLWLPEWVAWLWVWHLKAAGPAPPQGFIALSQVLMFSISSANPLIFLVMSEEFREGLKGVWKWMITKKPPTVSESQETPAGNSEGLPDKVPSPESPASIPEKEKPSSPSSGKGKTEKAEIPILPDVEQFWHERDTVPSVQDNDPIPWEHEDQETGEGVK
# TEAD-YAP block = TEAD-YAP interaction inhibition. HEK-TIYL cells, TEAD-Gal4/YAP UAS-luciferase luminescence. inhibition, % at 9.12 µM. 640,000 tested, 1.4% active. AID 1259422; in the data active = inhibition above about 32%;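 also: 0% = median of test compound wells and 100% = reference inhibitor wells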
# MITF primary = human MITF inhibition, primary screen. O75030. AlphaScreen MITF homodimerization, bead proximity signal. inhibition, % at 2.6 µM. 650,000 tested, 0.91% active. AID 1259374; in the data active = inhibition above about 50%;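 also: 0% = vehicle wells with protein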
# Numbers without * were called inactive.
SMILES,FBW7 activator,GPR151 ag,TEAD-YAP block,MITF primary
Cc1ccsc1/C=N/Nc1ccc(C(=O)O)cc1,-0.1,-6.4,49.1*,1.1
CCc1ccc(NC(=O)CSC2=C(C#N)C(c3ccco3)C(C(=O)Nc3ccccc3OC)=C(C)N2)cc1 (stereo not drawn),0.1,-1.1,13.1,-0.1
CCOC(=O)c1c(Cl)nc(Cl)c(Cl)c1Nc1cccc(F)c1,-0.1,0.7,44.1*,-10.0
CC(=O)c1cccc(Nc2c(-c3ccc(C)c(C)c3)c(=O)c2=O)c1,0.1,-0.2,-8.0,8.8
COc1cc2ccccc2cc1C(=O)Nc1nc2c(s1)CCCC2,0.4,-1.4,-70.4,-9.0
Cc1ccn2cc(C(=O)Nc3cccc(F)c3)nc2c1,0.1,-4.7,58.0*,21.7
CN1CC(=O)N2CCN(Cc3cccc(F)c3)C[C@@H]2C1=O,0.1,0.7,3.8,-1.3
COc1ccc(Nc2nc(Cl)nc(Nc3cccc([N+](=O)[O-])c3)n2)cc1,-0.2,-2.6,-1.4,5.0
Cc1ccc(/C=N/NC(=O)c2ccncc2)c(O)c1,0.0,-0.8,19.7,56.5*
O=[N+]([O-])c1cccc(/C(=N/c2nccs2)N2CCCCC2)c1,0.7,-1.1,-8.6,19.9
COc1cc(Nc2nc(NCCN(C(C)C)C(C)C)c3ncn(-c4ccsc4)c3n2)cc(OC)c1OC,-0.1,-0.7,8.8,-3.3
COCC(=O)NC(C)c1nc2ccccc2n1Cc1cc(C)ccc1C (stereo not drawn),0.8,-1.8,-0.5,6.5
O=C(CCN1C(=O)c2ccccc2C1=O)NC12CC3CC(CC(C3)C1)C2,0.1,0.6,2.1,-3.5
O=C(O)c1ccccc1N=Nc1ccc(O)c2ncccc12,-0.5,-0.3,-8.8,33.9
COC(=O)C1=C(C)NC2=C(C(=O)CC(c3cccs3)C2)C1c1cc(OC)ccc1OC (stereo not drawn),0.0,2.5,33.4*,-5.3
COc1ccc(-n2ncc3c(NC(C)(C)C)ncnc32)cc1,0.0,0.9,36.1*,3.6
Cc1ccc(C(=O)N2CCc3nnc(C(NC(=O)C4CCOC4)C(C)C)n3CC2)s1 (stereo not drawn),0.1,0.9,4.5,2.3
COc1cc(OC)cc(C(=O)N/N=C(\C)CC(=O)NCc2ccco2)c1,0.6,-0.7,50.8*,-7.6
Cc1cccn2cc(-c3ccc(NC(=O)C(C)(C)C)cc3)nc12,0.4,-4.0,63.9*,-13.0
COc1ccccc1C1(CCN2C(=O)CCC2=O)CCOC(C)(C)C1 (stereo not drawn),-0.2,0.1,5.1,9.1
O=C(c1ccc2c(=O)n(-c3ccc(F)cc3)c(=S)[nH]c2c1)N1CCN(c2ccccc2)CC1,-0.1,2.0,-7.1,-11.4
CCOc1ccc(C(=O)O/N=C(\N)c2ccccn2)cc1,0.0,-7.4,91.5*,2.6
COc1ccc(NC(=O)CSc2nnc(CNC(=O)c3cc(OC)c(OC)c(OC)c3)n2-c2ccccc2OC)cc1,0.0,1.0,-2.8,-7.3
COC(=O)Cn1cc(S(=O)(=O)NC2CCCCCC2)c2cc([N+](=O)[O-])ccc21,0.5,1.2,11.6,0.2
Cc1cc(C)cc(NC(=O)CN2C(=O)CCSc3ccccc32)c1,-0.2,0.0,-1.1,3.5
SMILES,FBW7 activator,GPR151 ag,TEAD-YAP block,MITF primary
CCCNC1=C(N2CCCCC2)C(=O)c2ccccc2C1=O,0.6,-1.4,93.2*,22.7
C=CCOc1ccc(/C=N/NC(=O)CSc2nc(C)cc(C)n2)cc1,0.0,2.7,10.9,14.4
Cc1ccc(C(=O)c2ccc(N)cc2)cc1C,0.3,1.9,51.7*,33.7
CCOC(=O)C1=C(C)N=c2s/c(=C\c3cc(C)n(-c4ccc(C(=O)OCC)cc4)c3C)c(=O)n2C1c1cccs1 (stereo not drawn),-0.1,1.0,-3.6,-3.7
C=CCN1C(=O)/C(=C/c2ccc(OC(C)=O)c(OCC)c2[N+](=O)[O-])SC1=S,-0.5,0.2,37.0*,20.6
CCONC(=O)c1cnc2scc(-c3ccccc3Cl)n2c1=O,-0.1,1.5,-2.0,7.6
CCNc1nc(NCC)n2c(SCC(=O)c3ccc(OC)cc3)nnc2n1,0.0,1.4,-1.5,-6.4
COc1ccc(NC(=O)COc2c(C)ccc(C)c2C)cc1,-0.1,2.0,45.8*,4.8
O=C(Nc1cccc(-c2nc3ccc(NC(=O)c4cccnc4)cc3o2)c1)c1cccnc1,0.0,2.1,41.4*,5.0
O=C(Cn1nnc(-c2ccc(S(=O)(=O)N3CCCC3)cc2)n1)NCc1ccco1,-0.1,1.0,41.9*,3.5
COc1cc(OC)cc(C(=O)Nn2c(-c3ccc(C(C)(C)C)cc3)nc3ccccc3c2=O)c1,-0.1,-0.7,38.2*,-5.1
COc1cccc(C2NC(=S)NC(c3ccccc3)=C2C(C)=O)c1 (stereo not drawn),-0.1,1.4,49.6*,1.5
O=C(Nc1ccc(-c2ccc([N+](=O)[O-])cc2)cc1)c1ccccc1O,-0.1,-0.7,45.3*,-1.6

# High-throughput results as filed in PubChem.
